High-throughput results deposited in PubChem by National Center for Advancing Translational Sciences (NCATS).
This is a sample that favours compounds with a hit; in the whole collection about 7.9% have one here.
FMDV antiviral: blocks foot and mouth disease virus; FMDV antiviral cell-based qHTS; Potency, µM (series often up to 57.9 µM), for inactives: at the highest dose activity change, negative = inhibition, most hits filed as inhibitors; actives 1.2% (n = 410,000); AID 1159524; calls by dose curve; tested in HEK293T cells; further: read-out not given here; potency means the concentration at half of the fitted maximal effect; nearly all actives have a fitted effect of over 45% in size
Lassa entry inh: blocks Lassa virus binding to or entry into cells; Lassa virus pseudotype entry inhibition, cell reporter; Potency, µM (series often up to 37.9 µM), for inactives: top-dose activity change, negative = inhibition, hits mostly inhibitors; actives 1.2% (n = 300,000); AID 540256; calls by dose curve; tested in HEK293 cells; further: potency means the concentration at half of the fitted maximal effect; nearly all actives have a fitted effect of over 50% in size
HCMV antiviral: blocks human cytomegalovirus replication. AID 1259415. actives 4.5% (n = 410,000). HFF cells, HCMV-luciferase reporter, 72 h; stronger effect = lower value. activity change, negative = inhibition, % at 57.5 µM; in the data active means activity change below about -60%; inconclusive means no clear call, values can overlap the other calls; inactive means above about -39%
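Cell-based, HFFs, 1000 cells/well, 16 h 37C; cpds in DMSO + HCMV-luc, MOI 1 PFU/cell; 72 h 37C; OneGlo luminescence after 5 min RT; norm. to buffer vs Salinomycin 10uM.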
HCV inh: inhibitors of hepatitis C virus infection; Huh7.5.1 HCVcc-Cre infection, luciferase reporter, 44 h; Potency, µM (titrated, usually from 41.8 µM), for inactives: top-dose activity change, negative = inhibition, usual class: inhibitors; actives 3.4% (n = 340,000); active means well fitted inhibition curve with a large enough effect; inconclusive means small, poorly fitted or top-dose-only effect, or another doubt; inactive means no such curve, though single readings can be large or run the other way; further: potency means the concentration at half of the fitted maximal effect
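Reporter virus HCVcc-Cre (~0.5 moi) infects cells exposed to compound; seeding density 1,000 cells/well with 4 h settling beforehand. Luminescence, 15 sec read, taken 44 h post-infection following a 15 min RT substrate incubation.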
MARV entry inh: inhibitors of Marburg virus binding or cell entry | actives 1.8% (n = 300,000) | Marburg virus pseudotyped entry inhibition, cell reporter | AID 540276 | Potency, µM (highest dose often 37.8 µM), inactives show at the top dose activity change, negative = inhibition, usual class: inhibitors; calls by dose curve; tested in HEK293 cells; further: potency means the concentration at half of the fitted maximal effect
Active calls of the source: *; ? = inconclusive; / = no result shown; [ ] = another dose, or the depositor's remark. On the % scale 0 is the no-effect control and ±100 the full control effect.

SMILES | FMDV antiviral | Lassa entry inh | HCMV antiviral | HCV inh | MARV entry inh
CCOC(=O)CCCNC(=O)CSc1nnc(-c2ccccc2)c(-c2ccccc2)n1 | -16.7% | ? | -2.2 | -23.1% | ?
CCN(c1ccccc1)S(=O)(=O)c1ccc(C(=O)Nc2cccc(NC(C)=O)c2)cc1 | ? | / | -7.1 | -0.9% | /
O=C(CCc1nnc2n(Cc3ccc(F)cc3)c(=O)c3ccccc3n12)N1CCN(c2ccccn2)CC1 | ? | / | -18.6 | 14.1µM* | /
COc1ccc(CCNc2nc(-c3ccncc3)cs2)cc1OC | ? | / | -25.7 | -22.8% | /
CC(C)c1ccc(NC(=O)Nc2nc(C(N)c3ccccc3Cl)cs2)cc1 (centres undefined) | ? | / | -70.1* | / | /
Cc1nc(-n2[nH]c3c(c2=O)CCCC3)[nH]c(=O)c1Cc1ccccc1 | ? | ? | -102.5* | 7.08µM* | ?
Oc1ccc(Br)cc1/C=N/NC(=S)NCCc1ccccc1 | 2.5% | -12.8%[46.1 µM] | -18.3 | 10µM* | ?
O=[N+]([O-])c1ccc2cn(-c3ccccc3)nc2c1 | 5.7% | -0.5% | -68.1* | ? | ?
CCN(c1ccccc1)S(=O)(=O)c1ccc(C(=O)Nc2ccncc2)cc1 | 25.1µM* | ? | -25.3 | ? | ?
Cn1cccc/c1=N\c1cccc[n+]1C | -21.1% | / | -73.5* | 3.55µM* | /
CCOc1ccc(CCNC(=O)c2cnc3sc(N4CCCC4)nn3c2=O)cc1 | 28.2µM* | ? | -24.0 | / | /
CC(=O)NC(c1ccc(C(C)C)cc1)c1c(O)ccc2ccccc12 (centres undefined) | -0.4% | ? | 14.9 | -29.0% | ?
Cc1ccccc1CN(CC(=O)Nc1cccc([N+](=O)[O-])c1)S(=O)(=O)c1ccc(Cl)cc1 | 39.8µM* | ? | -37.5 | ? | ?
O=C(c1cnn(-c2nccc(-c3ccccc3F)n2)c1C1CC1)N1CCCCC1c1cccnc1 (centres undefined) | -8.3% | / | / | / | /
N#Cc1c(Cl)nsc1NN | 10.4% | -7.2% | -104.0* | -3.9% | 17.4%[46.1 µM]
COc1ccc(N2C(=O)/C(=C/c3ccc(C)o3)C(=O)NC2=S)cc1 | ? | / | 34.2 | 10.5% | /
Cn1c(-c2ccccc2)c(CCO)c2ccccc21 | -15.5% | 3.1% | 8.7 | -24.6% | ?
COc1ccc(C2=NOC(C(=O)N3CCCc4ccccc43)C2)cc1 (centres undefined) | 43.1% | -3.4% | -4.8 | -24.9% | 0.0%
Cc1cccc(C)c1Nc1c(-c2ccccn2)nc2c(C)cccn12 | -23.6% | 0.3%[46.1 µM] | -68.8* | / | -6.0%[46.1 µM]
CCCCC[C@H]1CCCCC[C@H](O)C[C@H](O)[C@@H](O)/C=C/C(=O)O1 | 0.0% | / | -17.4 | / | /
Cc1ccc(NC(=O)c2ccc(CN3CC(=O)N4CCCCC4C3=O)cc2)cc1 (centres undefined) | 10.8% | -6.0%[46.1 µM] | 22.8 | / | /
CCCCC(CC)CNC(=O)Cc1ccc(-n2c(=O)[nH]c3ccccc3c2=O)cc1 (centres undefined) | -18.1% | ? | -8.8 | / | /
Cc1cc(C(=O)NN=C2CC(=O)CC(C)(C)C2)c(C)o1 | 0.7% | 2.3% | -20.3 | -26.9% | ?
COc1ccc(-c2ccc(CN3C(C)C(=O)N(Cc4cn(CCC5OCCO5)nn4)CCS3(=O)=O)cc2)cc1OC (centres undefined) | -25.5% | / | -2.9 | / | /
COc1ccc(Nc2cc(C(=O)NCCCN3CCN(C)CC3)c3ccccc3n2)cc1OC | 17.8% | 5.4% | 22.3 | -3.2% | 1.4%[46.1 µM]
SMILES | FMDV antiviral | Lassa entry inh | HCMV antiviral | HCV inh | MARV entry inh
Cc1ccc(CN(C(=O)COc2cccc([N+](=O)[O-])c2)c2ccccn2)o1 | -10.4% | ? | ? | / | 2.82µM*
CCCc1nc(Cl)c(C#N)c2c1CCCC2 | -7.6% | -1.1% | -37.7 | ? | 1.4%[46.1 µM]
Cc1ccc(/C=C/C(=O)OCc2nc(N)nc(Nc3ccccc3C)n2)o1 | -25.2% | / | 18.3 | ? | /
O=c1[nH]c2ccccc2n1C1CCN(C(CCc2ccccc2)c2nnnn2C2CCCCC2)CC1 (centres undefined) | 28.2µM* | / | -90.8* | / | /
Cc1cc(Cl)ccc1NS(=O)(=O)c1ccc2c(c1)CC(C)N2C(=O)C1CCC1 (centres undefined) | -7.3% | -21.1%[46.1 µM] | -26.8 | / | /
Cc1c(NC(=O)C(F)(F)F)ccc2nc3c(=O)n(C)c(=O)n(C)c3nc12 | -0.3% | ? | -37.3 | / | 4.4%[46.1 µM]
CCOc1cc(NC(=O)c2ccccn2)c(OCC)cc1NC(=O)c1ccccc1 | -2.2% | ? | -64.0* | -4.3% | -11.6%[46.1 µM]
